Measurements reported in PubChem BioAssay (EPA / NIEHS).
Records with an inconclusive call do not appear. Activity calls are given as the source filed them. How the source made its calls: active means hit-call score of the fitted dose curve at least 0.9, where 1 is the maximum; inconclusive means response in the unintended direction; inactive means score below 0.9.

Read-out: xenobiotic metabolism (CYP1A2), CYP1A2 (gene 1544)
Test: CLD_CYP1A2_24hr: CellzDirect (CLD) Gene Expression Assay for xenobiotic metabolism (CYP1A2) at 24 hours (AID 2283683)
Protocol: CLD_24hr is a cell-based, multiplexed-readout assay that uses hepatocyte, a human liver primary cell, with measurements taken at 24 hours after chemical dosing in a 96-well plate.CLD_CYP1A2_24hr is one of 16 assay component(s) measured or calculated from the CLD_24hr assay. It is designed to make measurements of mRNA induction, a form of inducible reporter, as detected with chemiluminescence signals by Quantitative Nuclease Protection Assay (qNPA) technology.Data from the assay component CLD_CYP1A2_24hr was analyzed at the endpoint, CLD_CYP1A2_24hr, in the positive analysis fitting direction relative to DMSO as the negative control and baseline of activity. Using a type of inducible reporter, gain-of-signal activity can be used to understand changes in the reporter gene as they relate to the gene CYP1A2. Furthermore, this assay endpoint can be referred to as a primary readout. To generalize the intended target to other relatable targets, this assay endpoint is annotated to the cyp intended target family, where subfamily is xenobiotic metabolism.
Human hepatocyte cultures were treated daily for two consecutive days with fresh dosing solutions containing appropriate concentrations of the 320 ToxCast chemicals (chemical identities were blinded to CellzDirect and other ToxCast collaborators), vehicle control (0.2% DMSO), and positive control inducers as summarized in Table 1. Due to the large number of treatment groups and chemicals examined, the ToxCast chemicals were divided into two groups (spanning two independent cultures of hepatocytes from separate donor preparations (Hu778: ToxCast plates 1 and 2; Hu776: ToxCast plates 3 and 4). Each preparation of human hepatocyte cultures was treated with respective vehicle control, medium only control, set of six positive controls/reference chemicals for the five hepatic receptor pathways, and a subset of eight of the ToxCast chemicals (indoxacarb, pyrithiobac-sodium, norflurazon, cyhalofop-butyl, methomyl, thiram, acetochlor, and propiconazole). These replicate data, coupled with internal replicates designed within the blinded ToxCast chemical library, provided additional data to evaluate interindividual differences between hepatocyte preparations and their potential impact on chemical profiles.Cell morphology and integrity were evaluated using phase-contrast microscopy as an indicator of hepatocyte cell health (Tyson & Green, 1987). Cultures for each treatment group (i.e., media, vehicle [0.2% DMSO], positive control inducers [multiple concentrations], and the ToxCast chemicals [multiple concentrations]) were observed and cell morphology was assessed relative to vehicle control cultures at each harvest time point (0, 6, 24, or 48 h). […] Images were evaluated at the conclusion of the study to assess changes in cell integrity and account for the effects of chemical exposure on uncharacteristic changes in concentration-dependent gene expression profiles. The results from these determinations of apparent cytotoxicity were annotated (yes/no) alongside the corresponding qNPA data for reference.At the conclusion of each treatment period, hepatocyte cultures (96-well) were washed with 1 volume of HBSS, lysed by addition of 25 ul ArrayPlate lysis buffer (HTG, Tucson, AZ), and 70 ul/well of Denaturation Oil, denatured by incubation at 95C for 10 min, and frozen at approximately -70C until analysis by nuclease protection assay (qNPA) (Roberts et al., 2007). For qNPA analysis, cell lysates were thawed at 50C for approximately 30 min, qNPA probes were added, and samples were incubated at 95C for 10 min to begin the detection process by denaturing the target RNA, dissociating the duplexes and secondary structure hybridization. At the conclusion of the hybridization period, S1 nuclease reagent was added to each sample to digest all nonprotected nucleotides at 50C for 60-90 min. […]

SMILES | AC50 | outcome
CC(C1CC1)C(O)(Cn1cncn1)c1ccc(Cl)cc1 (stereo not given) | 4.89 µM (active) | 
CCC(=O)Nc1ccc(Cl)c(Cl)c1 | 3.95 µM (active) | 
CCCSP(=O)(OCC)Oc1ccc(Br)cc1Cl (stereo not given) | 4.13 µM (active) | 
CC(C)[C@H](C(=O)O[C@H](C#N)c1cccc(Oc2ccccc2)c1)c1ccc(Cl)cc1 |  | inactive
CCOC(=O)CC(SP(=O)(OC)OC)C(=O)OCC (stereo not given) | 2.38 µM (active) | 
COc1cccc(C(=O)NN(C(=O)c2cc(C)cc(C)c2)C(C)(C)C)c1C | 32.6 µM (active) | 
CN1COCN(Cc2cnc(Cl)s2)C1=N[N+](=O)[O-] |  | inactive
C#CC(C)(C)NC(=O)c1cc(Cl)cc(Cl)c1 |  | inactive
O=[N+]([O-])c1cc(C(F)(F)F)c(Cl)c([N+](=O)[O-])c1Nc1ncc(C(F)(F)F)cc1Cl | 0.508 µM (active) | 
CCCCSP(=O)(SCCCC)SCCCC | 2.48 µM (active) | 
CSc1nc(NC(C)C)nc(NC(C)C)n1 | 2.63 µM (active) | 
CCOP(=S)(Oc1cnc(C(C)(C)C)nc1)OC(C)C (stereo not given) | 6.43 µM (active) | 
Cc1cc(C2CC2)nc(Nc2ccccc2)n1 | 4.15 µM (active) | 
Cc1ccn2nc(S(=O)(=O)Nc3c(F)cccc3F)nc2n1 |  | inactive
CCOP(=S)(OCC)OC(Cl)C(Cl)(Cl)Cl (stereo not given) | 15.5 µM (active) | 
CNC(=O)ON=C(C)SC |  | inactive
CCCSP(=O)(OCC)SCCC | 4.21 µM (active) | 
Nc1c(Cl)cc([N+](=O)[O-])cc1Cl | 20 µM (active) | 
CCOP(=O)(SC(C)CC)N1CCSC1=O (stereo not given) |  | inactive
CCOP(=O)(OCC)Oc1cc(C)nc(C(C)C)n1 | 30.7 µM (active) | 

SMILES | AC50 | outcome
CNc1cnn(-c2cccc(C(F)(F)F)c2)c(=O)c1Cl | 5.72 µM (active) | 
CSc1nnc(C(C)(C)C)c(=O)n1N | 20 µM (active) | 
CC[C@H](C)[C@H]1O[C@]2(C=C[C@@H]1C)C[C@@H]1C[C@@H](C/C=C(\C)[C@@H](O[C@H]3C[C@H](OC)[C@@H](O[C@H]4C[C@H](OC)[C@@H](NC)[C@H](C)O4)[C@H](C)O3)[C@@H](C)/C=C/C=C3\CO[C@@H]4[C@H](O)C(C)=C[C@@H](C(=O)O1)[C@]34O)O2 |  | inactive
Cc1nn(-c2cc(NS(C)(=O)=O)c(Cl)cc2Cl)c(=O)n1C(F)F |  | inactive
O=c1ccc(=O)[nH][nH]1 |  | inactive
CC(COc1ccc(Oc2ccccc2)cc1)Oc1ccccn1 (stereo not given) |  | inactive
Nc1nc(N)nc(NC2CC2)n1 |  | inactive
CCNc1nc(Cl)nc(NC(C)(C)C#N)n1 |  | inactive
C#CCC1=C(C)C(OC(=O)C2C(C=C(C)C)C2(C)C)CC1=O (stereo not given) | 20 µM (active) | 
CCOP(=S)(OCC)SCCSCC | 6.62 µM (active) | 
CNC(=O)ON=C(SC)C(=O)N(C)C |  | inactive
CC(C)=CC1C(C(=O)OCN2C(=O)C3=C(CCCC3)C2=O)C1(C)C (stereo not given) |  | inactive
FC(F)C(F)(F)OCC(Cn1cncn1)c1ccc(Cl)cc1Cl (stereo not given) | 1.46 µM (active) | 
CC(C)N(C(=O)SCC(Cl)=C(Cl)Cl)C(C)C |  | inactive
COP(=O)(NC(C)=O)SC (stereo not given) |  | inactive
CCOC(=O)COc1cc(-c2nn(C)c(OC(F)F)c2Cl)c(F)cc1Cl |  | inactive
CCc1cccc(C)c1N(C(=O)CCl)C(C)COC (stereo not given) | 3.97 µM (active) | 
CCc1cccc(CC)c1N(COC)C(=O)CCl |  | inactive
CN(C)NC(=O)CCC(=O)O |  | inactive
CCC(=NOC/C=C/Cl)C1=C(O)CC(C2CCOCC2)CC1=O (stereo not given) |  | inactive
